This is an account of results in PubChem BioAssay (NCI).

About 83,000 compounds went through this panel and 20% of them were active in at least one assay; those are over-represented in the sample as a whole.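 Treatment: one concentration, 48 hours, 96-well format. Scoring: percent growth, with anything below 10 considered active.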 Values without a mark were called inactive. The source made the active and inactive calls.

Some test systems named below: DU-145 prostate; K-562 leukemia; MALME-3M melanoma; MDA-MB-231 breast; RXF 393 renal; SF-268 CNS; SF-295 CNS; SF-539 CNS; UACC-257 melanoma; M14 melanoma.
Experiment in all cases: NCI-60 one-dose screen, 48 h (100 = growth as untreated, 0 = no growth, -100 = all killed)
What all share (conditions): 10 µM unless noted

As to `NC1CC2CCCCC2CC1(O)c1ccccc1` (stereo not given), the growth with DU-145 prostate is 103%; with K-562 leukemia it was 92.4%; in the test with MALME-3M melanoma, 96.1%; in the test with MDA-MB-231 breast it was 99.8%; in the test on RXF 393 renal, 101%; in the test with SF-268 CNS, 102%. In addition, the growth is 114% in the test on SF-295 CNS, 99.1% in the test on SF-539 CNS, 98% in the test on UACC-257 melanoma and 100% in the test on M14 melanoma.

Consider `COC(=O)[C@@H](C)C[C@H](Cc1ccccc1)NC(=O)c1nc([C@@H](C[C@H](C(C)C)N(C)C(=O)[C@@H](NC(=O)[C@H]2CCCCN2C)C(C)C)OC(C)=O)sc1C(C)C`, for which the growth with DU-145 prostate is -0.426% (active); in the test on K-562 leukemia it was 7.38% (active); with MALME-3M melanoma, 57.5%; with MDA-MB-231 breast, 2.67% (active); in the test with RXF 393 renal it was 23.7%; with SF-268 CNS, 22.1%. Besides, the growth was -1.35% (active) in the test on SF-295 CNS, -22.2% (active) in the test on SF-539 CNS, 50.7% in the test with UACC-257 melanoma and -26.6% (active) in the test on M14 melanoma.

Turning to `O=C1C2C(C(=O)[N]1[Hg][c]1cccs1)C1(Cl)C(Cl)=C(Cl)C2(Cl)C1(Cl)Cl` (stereo not given), the growth in the test on DU-145 prostate is 53.8%; in the test on K-562 leukemia, -2.45% (active); in the test with MALME-3M melanoma it was -63.7% (active); in the test on MDA-MB-231 breast, -56.2% (active); with RXF 393 renal, -83.5% (active); in the test on SF-268 CNS it was 32.3%. For the same compound, the growth with SF-295 CNS was 58.3%; with SF-539 CNS, 12.6%; with UACC-257 melanoma, -50.8% (active); with M14 melanoma, -57.9% (active).

As for `Nc1ccc(-c2nc3cc(F)ccc3[se]2)cc1F`, the growth was 96.8% in the test on DU-145 prostate; 93% in the test on K-562 leukemia; 102% in the test with MALME-3M melanoma; 42.3% in the test with MDA-MB-231 breast; 82.6% in the test with RXF 393 renal; 80.8% in the test with SF-268 CNS. For the same compound, the growth is 87.6% in the test with SF-295 CNS, 86.9% in the test with SF-539 CNS, 98.1% in the test on UACC-257 melanoma and 91.8% with M14 melanoma.

For the compound `CN1CCCCC1C(C)(O)c1ccccc1` (stereo not given), the growth in the test on DU-145 prostate was 111%; with K-562 leukemia, 114%; in the test on MALME-3M melanoma, 97.6%; in the test on MDA-MB-231 breast, 112%; in the test with RXF 393 renal, 116%; with SF-268 CNS it was 101%. The growth in the test on SF-295 CNS was 96.2%; with SF-539 CNS, 93.6%; with UACC-257 melanoma, 96.5%; with M14 melanoma, 92.9%.

In the case of `CC(=O)O[C@H](C[C@H](C(C)C)N(C)C(=O)[C@@H](NC(=O)[C@H]1CCCCN1C)C(C)C)c1nc(C(=O)N[C@@H](Cc2ccccc2)C[C@H](C)C(=O)O)c(C)s1`, the growth with DU-145 prostate is 21.8%; in the test on K-562 leukemia, 14%; in the test on MALME-3M melanoma it was 58.5%; in the test with MDA-MB-231 breast, 23.5%; in the test on RXF 393 renal, 53.9%; in the test with SF-268 CNS it was 29.7%. The growth in the test with SF-295 CNS is 15.9%; in the test with SF-539 CNS, 4.22% (active); with UACC-257 melanoma it was 46.3%; with M14 melanoma, 6.5% (active).

Take `NC(=S)c1cn(C2OC(CO)C(O)C2O)c2ncnc(N)c12` (stereo not given): the growth was -18.8% (active) with DU-145 prostate; -42.3% (active) in the test on K-562 leukemia; -30.5% (active) in the test with MALME-3M melanoma; -9.11% (active) in the test on MDA-MB-231 breast; -55.9% (active) in the test on RXF 393 renal; -20.9% (active) in the test on SF-268 CNS. The growth in the test with SF-295 CNS was -3.13% (active); in the test on SF-539 CNS, -53.1% (active); in the test with UACC-257 melanoma, -1.27% (active); with M14 melanoma, -57.9% (active).

For `Fc1ccc2c(c1)c(-c1nc(-c3c[nH]c4ncccc34)cs1)cn2CCCCN1CCCCC1`, the growth in the test with DU-145 prostate was -93.1% (active); with K-562 leukemia it was -74.1% (active); in the test on MALME-3M melanoma, -73% (active); with MDA-MB-231 breast, -88.4% (active); in the test on RXF 393 renal it was -73.1% (active); in the test on SF-268 CNS, -77.5% (active). The growth with SF-295 CNS was -60.7% (active); with SF-539 CNS, -82.4% (active); with UACC-257 melanoma, -87.2% (active); with M14 melanoma, -88.5% (active).

Regarding `Clc1cccc(NCOOC2(OOCNc3cccc(Cl)c3)CCCCCC2)c1`, the growth is 103% with DU-145 prostate; 32.6% in the test with K-562 leukemia; 97% in the test with MALME-3M melanoma; 103% in the test with MDA-MB-231 breast; 114% in the test on RXF 393 renal; 94.3% with SF-268 CNS. The growth is 90.4% in the test with SF-295 CNS, 86.8% with SF-539 CNS, 112% in the test on UACC-257 melanoma and 97.3% with M14 melanoma.

Turning to `COC(=O)[C@@]1(O)C[C@H]2O[C@]1(C)n1c3ccccc3c3c4c(c5c6ccccc6n2c5c31)C(=O)NC4`, the growth in the test with DU-145 prostate is -10.9% (active); with K-562 leukemia, 0.0974% (active); with MALME-3M melanoma, -81% (active); with MDA-MB-231 breast, -49.1% (active); in the test on RXF 393 renal, -93.9% (active); with SF-268 CNS, -28.8% (active). Moreover, the growth is -93.4% (active) with SF-295 CNS, -88% (active) in the test with SF-539 CNS, -47.2% (active) in the test with UACC-257 melanoma and -67.5% (active) in the test with M14 melanoma.

Take `O=[N+]([O-])c1cc([N+](=O)[O-])c(Cl)cc1Cl`: the growth is -85.3% (active) in the test on DU-145 prostate; -9.49% (active) in the test on K-562 leukemia; -68.4% (active) in the test with MALME-3M melanoma; -86.5% (active) in the test on MDA-MB-231 breast; -90.6% (active) in the test with RXF 393 renal; -80.2% (active) with SF-268 CNS. For the same compound, the growth in the test with SF-295 CNS is -70.4% (active); with SF-539 CNS, -83.2% (active); in the test with UACC-257 melanoma, -68.9% (active); in the test with M14 melanoma, -96.8% (active).

For `CC[C@]12C=CCN3CC[C@@]4(c5ccc(OC)cc5N(C)[C@H]4[C@@](O)(C(=O)OC)[C@@H]1OC(=O)CCCC[P+](c1ccccc1)(c1ccccc1)c1ccccc1)[C@@H]32`, the growth in the test with DU-145 prostate is 14.7%; in the test with K-562 leukemia, 21.7%; with MALME-3M melanoma it was -35.8% (active); in the test with MDA-MB-231 breast, -2.41% (active); with RXF 393 renal it was -13.3% (active); with SF-268 CNS, 16.2%. Further, the growth in the test on SF-295 CNS was 58.1%; with SF-539 CNS it was 19%; in the test with UACC-257 melanoma, 2.15% (active); with M14 melanoma, 29.4%.

With `CC1(C)C(C(=O)c2cn(CCCCF)c3ccccc23)C1(C)C`, the growth in the test with DU-145 prostate was 105%; in the test on K-562 leukemia, 71.3%; in the test on MALME-3M melanoma, 92.9%; with MDA-MB-231 breast it was 94%; in the test with RXF 393 renal it was 84.5%; with SF-268 CNS, 98.8%. The growth was 91.5% with SF-295 CNS, 93.2% with SF-539 CNS, 81.1% in the test on UACC-257 melanoma and 95% in the test on M14 melanoma.
